From PubChem BioAssay
An excerpt weighted towards active compounds, which were near 11% of everything screened.
Pf growth 48h: Primary qHTS for delayed death inhibitors of the malarial parasite plastid, 48 hour incubation | P. falciparum luciferase growth in erythrocytes, 48 h | 310,000 tested, 5.9% active | Potency, µM (titrated, usually from 28.7 µM), most hits filed as inhibitors
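Cell-based growth assay: transgenic P. falciparum expressing firefly luciferase, cultured in red cells within RPMI 1640 containing 0.5% w/v Albumax, 24 mM bicarbonate and gentamycin. A drop in luciferase activity indicates inhibition.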
HCV inhibitor: qHTS Assay for Inhibitors of Hepatitis C Virus (HCV) | Huh7.5.1 HCVcc-Cre infection, luciferase reporter, 44 h | Potency, µM (doses to about 41.8 µM), most hits filed as inhibitors | 340,000 tested, 3.4% active | AID 651820, 2012
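Infectious HCV cell culture screen: compound-treated cells (1,000/well, pre-plated 4 h) are infected with HCVcc-Cre at roughly 0.5 moi and grown 44 h. Infection is quantified by luciferase signal after 15 min substrate incubation at room temperature.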
Pf growth 96h: Primary qHTS for delayed death inhibitors of the malarial parasite plastid, 96 hour incubation; P. falciparum luciferase reporter growth, 96 h; 320,000 tested, 6.9% active; AID 504834, 2011; Potency, µM (titrated, usually from 28.7 µM), hits mostly inhibitors
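Compounds incubated with erythrocytes infected by luciferase-expressing P. falciparum (2% hematocrit, 0.05% parasitemia final) for 96 hours, 37 C in 5% CO2. Growth inhibition scored as decreased luciferase luminescence.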
AMA1-RON2 inh: qHTS for Inhibitors of AMA1-RON; Towards Development of Antimalarial Drug Lead: Primary Screen | Plasmodium falciparum AMA1 (3D7) - RON2 peptide interaction | AlphaScreen AMA1-biotinylated RON2 peptide binding | Potency, µM (top dose mostly 58.2 µM), usual class: inhibitors | 360,000 tested, 0.2% active | AID 720542, 2013; also: nearly all actives have a fitted effect of over 45% in size
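AMA1 (3D7) with his tag at 25 nM final met compounds first, then biotinylated RON2 peptide at 25 nM; detection used donor plus acceptor beads, 10 µg/mL apiece, read by AlphaScreen after 30 min at room temperature.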
A number is an active result; – = inactive; ? = inconclusive; · = not tested or not shown; [ ] = remark or other dose. Calls follow the shape of the dose curve; as a rule, active = well fitted curve in the direction sought with a large enough effect; inconclusive = small, poorly fitted or top-dose-only effect, or another doubt; inactive = no such curve, though single readings can be large; an effect the other way counts as inactive or inconclusive.

SMILES	Pf growth 48h	HCV inhibitor	Pf growth 96h	AMA1-RON2 inh
COCCn1c(=N)c(C(=O)NCCc2ccccc2)cc2c(=O)n3cccc(C)c3nc21	·	–	·	–
O=C(CSc1nc(-c2ccco2)cc(C(F)(F)F)n1)Nc1ccccc1C(F)(F)F	–	?	7.38µM	–
CN(C)c1ccc2c(c1[N+](=O)[O-])Cc1ccccc1-2	·	?	·	10µM
CC(=O)N1CCN(C(=O)c2c(-c3ccccc3)noc2C)CC1	–	–	–	–
CS(=O)(=O)c1ccc(C(=O)Nc2ccc(N3CCOCC3)cc2)c(Cl)c1	–	–	–	–
CC(=O)O[C@H]1CC(C)(C)C(=C=C/C(C)=C/C=C/C(C)=C/C=C/C=C(C)/C=C/C=C(\C)C(=O)C[C@@]23O[C@]2(C)C[C@@H](O)CC3(C)C)[C@](C)(O)C1	9.3µM	–[8.37 µM]	?	–
COc1ccccc1C(=O)NNC(=O)c1sccc1-n1cccc1	–	–	–	–
Cc1ccc(NC(=O)CN2CCN(C(=O)c3ccco3)CC2)cc1S(=O)(=O)N(C)C	·	–	·	–[11.6 µM]
CCCC(=O)Nc1nc(-c2ccc(OC)cc2)cs1	–	?	·	–
CN(C)CCNC(=O)c1ccc(Cl)s1	–	–	–	–
CCC(=O)Nc1cc(-c2nn(C)c(=O)c3ccccc23)ccc1N1CCCCC1	5.2µM	–	–	–
Cc1cc(NC(=O)CSc2nc(-c3ccco3)cc(C(F)(F)F)n2)no1	–	?	–	–
C#CCOCCOCCOCCNc1nc(N2CCN(C(=O)[C@H](CCC(=O)O)n3cc(C(N)CC(C)C)nn3)CC2)nc(N2CCN(C(=O)[C@H](Cc3cc4ccccc4[nH]3)n3cc(C(N)CC(C)C)nn3)CC2)n1 (some centres undefined)	–	–	–	–
CCCOc1ccc(CCC(=O)N/N=C/c2ccc([N+](=O)[O-])o2)cc1	?	?	11.7µM	–
COc1cccc(C2c3c(-c4cc(Cl)c(C)cc4O)n[nH]c3C(=O)N2Cc2cccnc2)c1 (centres undefined)	·	?	6.57µM	–
CC(C)N1C(=O)CSC1c1ccc(Br)cc1 (centres undefined)	–	–	?	–
Cc1nn(-c2ccccc2)c(Cl)c1/C=N/NC(=O)CNC(=O)c1ccccc1Cl	–	?	1.85µM	–
CCOC(=O)CSc1nc2ccc(N3CCOCC3)cc2c(=O)n1Cc1ccc2c(c1)OCO2	11.7µM	3.98µM	·	·
COc1cc(NC(=O)COc2ccc([N+](=O)[O-])cc2)ccc1NC(=O)c1ccco1	·	·	·	–
Cc1sc2ncnc(NCC(C)(C)N3CCOCC3)c2c1C	·	5.6µM	?	–
CCOc1ccc(Nc2ccc(S(=O)(=O)N3CCN(C)CC3)cc2[N+](=O)[O-])cc1OCC	12µM	?	?	?
Cc1ccc(C)c(S(=O)(=O)N2CCN(C(=O)[C@@H](NC(=O)c3ccc(F)cc3)C(C)C)CC2)c1	9.3µM	?	?	–
CC(=O)O[C@@]12CO[C@@H]1C[C@H](O)[C@@]1(C)C(=O)[C@H](O)C3=C(C)[C@@H](OC(=O)C(O)[C@@H](NC(=O)OC(C)(C)C)c4ccccc4)C[C@@](O)([C@@H](OC(=O)c4ccccc4)[C@H]21)C3(C)C (some centres undefined)	0.014µM	·	0.014µM	·
O=C(CN1C(=O)/C(=C\c2cccc(Br)c2)Oc2ccccc21)NCCCN1CCOCC1	?	6.3µM	?	–
CCc1nc2c(OCc3ccccc3C(=O)OC)cccn2c1N(C)C(=O)Nc1ccccc1OC	·	·	·	–
SMILES	Pf growth 48h	HCV inhibitor	Pf growth 96h	AMA1-RON2 inh
O=C(CCNC(=O)c1ccccc1Cl)NC1=NCCS1	–	–	–	–
CCN1CCN(c2ccc(S(=O)(=O)N3CCCCC3)cc2NC(=O)c2cccc(Cl)c2)CC1	?	?	8.28µM	–
O=C(/C=C/Nc1ccccc1)c1ccc(Cl)cc1Cl	–	–	–	–
COc1ccc(-c2nn(C)c(=O)c3ccccc23)cc1NC(=O)Cn1nc(C)c2ccccc2c1=O	10µM	?	–	–
COc1ccc(C(=O)N2CCN(c3nc4ccccc4o3)CC2)cc1OC	·	11µM	–	–
Cc1cccc(N2CCN(C(=O)Cc3ccccc3[N+](=O)[O-])CC2)c1C	–	–	–	–
CCCc1nc(SCC(=O)c2ccccc2)c2c(=O)n(C)c(=O)n(C)c2n1	?	11.2µM	?	–
O=C1Cc2cc([N+](=O)[O-])ccc2N1c1c(Cl)cccc1Cl	4.7µM	–	–	–
Cc1nn2c(-c3ccncc3)ccnc2c1Br	?	–	?	–
CCN(CC(=O)Nc1ccc2c(c1)OCCO2)C(=O)/C=C/c1cccc(Br)c1	–	–	–	–
CCN1CCN(c2ccc(S(=O)(=O)N3CCCCC3)cc2NC(=O)c2cccc(OC(F)F)c2)CC1	?	?	10.4µM	–
COc1ccc(CC(N)C(=O)NC2C(CO)OC(n3cnc4c(N(C)C)ncnc43)C2O)cc1 (centres undefined)	0.379µM	·	0.338µM	·
Cc1cccc(Cl)c1OCCCN1CCOCC1	–	–	3.7µM	–
Cc1cc(C)cc(OCC(=O)N/N=C/c2ccc([N+](=O)[O-])o2)c1	9.28µM	11.2µM	–	–
O=C(c1cccc(S(=O)(=O)N2CCN(c3ccc(F)cc3)CC2)c1)N1CCCCCCC1	?	?	?	–
CNC(=O)CSc1nnc(-c2ccco2)n1-c1cccc(OC)c1	–	–	2.1µM	–
Cc1cccn2c(=O)c3cc(C(=O)NCCc4ccccc4)c(=N)n(CC4CCCO4)c3nc12 (centres undefined)	2.3µM	–	–	–
COCOCCn1cc(CN2CCS(=O)(=O)N(Cc3ccc(-c4ccc(OC)c(OC)c4)cc3)C(C)C2=O)nn1 (centres undefined)	·	·	·	–
CCOC(=O)c1sc(NC(=O)CN2C(=O)C3CC=CCC3C2=O)nc1C (centres undefined)	–	–	–	–
NC(c1csc(Nc2ccc(C(=O)c3ccccc3)cc2)n1)c1ccccc1Cl (centres undefined)	·	·	·	–
CCCCn1c(SCC(=O)OC)nc2c1c(=O)n(C)c(=O)n2C	–	–	–[5.75 µM]	–
CCCC(C(=O)NNC(=O)c1cc(C)oc1C)c1ccccc1 (centres undefined)	·	–	·	–
CCN(CC)S(=O)(=O)c1ccc(N2CCOCC2)c(NC(=O)c2nn(C(C)C)c(=O)c3ccccc23)c1	·	·	·	–
CCOc1cccc(C(=O)Nc2ccc(S(=O)(=O)Nc3cc(C)on3)cc2)c1	–	–	–	–
Cc1ccccc1OCC(=O)N/N=C/c1ccc([N+](=O)[O-])o1	5.22µM	?	2.08µM	–
SMILES	Pf growth 48h	HCV inhibitor	Pf growth 96h	AMA1-RON2 inh
CCCCCC(=O)Nc1nc(C)c(-c2csc(Nc3cc(Cl)ccc3OC)n2)s1	7.4µM	?	3.7µM	–
Cc1ccc2[nH]c(CNC(=O)c3ccc(F)cc3)cc2c1	–	–	–	–
COc1ccc(S(=O)(=O)NNC(=O)c2cc3ccccc3o2)cc1	–	–	–	–
O=C(N/N=C\c1c(O)ccc2ccccc12)c1ccc(S(=O)(=O)N2CCCCC2)cc1	1.5µM	5µM	–	–
C=CC[C@@H](Cc1ccc(F)cc1)C(=O)OC[C@@H]1CCCN1C(=O)[C@@H](CC=C)CC(=O)NCCO	·	–	·	–
O=C(Nc1ccc(Cl)c(Cl)c1)Nc1cc(S(=O)(=O)N2CCOCC2)ccc1N1CCCC1	–	?	–	–[11.6 µM]
COc1cccc2sc(=NC(=O)CS(=O)(=O)c3ccc(Cl)cc3)n(C)c12	?	?	?	–
O=C(CNc1cccc2ccccc12)N/N=C/c1ccc[nH]1	–	1µM	–	–
CC(NC(=O)[C@H](C)N1C(=O)N2CCc3c([nH]c4ccccc34)[C@@]2(C)C1=O)c1ccccc1 (some centres undefined)	?	?	–	?
